In the library only some 19% were active in any assay of this set; here they are far more common.
TDP1 cell CPT – qHTS for Inhibitors of human tyrosyl-DNA phosphodiesterase 1 (TDP1): qHTS in cells in presence of CPT. chicken DT40 Tdp1-/-;hTDP1 cells + 20 nM CPT, ATP luminescence, 48 h. Potency, µM (top dose mostly 46.2 µM), inactives show top-dose activity change, negative = growth inhibition, actives largely listed as inhibitors. 12% of 420,000 active; also: potency is read from the fitted curve at half-maximal effect; nearly all actives have a fitted effect of over 55% in size
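Chicken DT40 Tdp1-/- cells stably complemented with human TDP1 were seeded at 400 cells/well in medium containing 20 nM camptothecin, exposed to pin-transferred compounds, and grown at 37 °C for at least 48 hr. Viability was read as ATP luminescence.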
HT1080-NT tox – qHTS for induction of synthetic lethality in tumor cells producing 2HG: qHTS for the HT-1080-NT fibrosarcoma cell line; HT-1080-NT fibrosarcoma viability, CellTiter-Glo ATP luminescence, 48 h; Potency, µM (series often up to 46.1 µM), for inactives: top-dose activity, negative = less viability, most hits filed as cytotoxic; 1.6% of 360,000 active; AID 686970, 2013;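 also: NT is the 2HG producing partner of a matched IDH1 knockdown line; potency is read from the fitted curve at half-maximal effect; 0% = DMSO-treated cells and -100% = media-only wells without cells; nearly all actives have a fitted effect of over 55% in size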
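Toxicity toward the 2HG-producing NT line was scored as %Activity, normalised to DMSO and no-cell wells, from CellTiter-Glo luminescence after 48 hours' treatment.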
DT40 TDP1 no CPT – qHTS for Inhibitors of human tyrosyl-DNA phosphodiesterase 1 (TDP1): qHTS in cells in absence of CPT; Potency, µM (top dose mostly 46.2 µM), inactives show at the top dose activity change, negative = growth inhibition, most hits filed as inhibitors; AID 686978, 2013; 15% of 420,000 active; DT40 Tdp1-/- hTDP1 cells, no CPT, ATP luminescence, 48 h; also: potency is read from the fitted curve at half-maximal effect; nearly all actives have a fitted effect of over 55% in size
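A cellular qHTS used chicken DT40 cells lacking endogenous Tdp1 but carrying stably transfected human TDP1. Compounds were applied without camptothecin, and cell growth kinetics were judged by ATP-dependent luminescence after ≥48 hr.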
HT1080 IDH1KD tx – qHTS for induction of synthetic lethality in tumor cells producing 2HG: qHTS for the HT-1080-IDH1KD cell line. 2% of 360,000 active. AID 686971, 2013. Potency, µM (highest dose often 46.1 µM), for inactives: at the top dose activity, negative = toxicity, most hits filed as cytotoxic. HT-1080 IDH1 knockdown viability, ATP luminescence, 48 h;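 also: potency is read from the fitted curve at half-maximal effect; 0% = DMSO wells and -100% = cell-free medium wells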
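CellTiter-Glo luminescence after 48 h compound exposure at 37 degrees C of IDH1-knockdown HT-1080 cells in 5% FBS RPMI. %Activity scaled between DMSO wells and cell-free media wells, with curves fitted and assigned curve classes.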
IL-1B inflam inh – qHTS for Inhibitors of Inflammasome Signaling: IL-1-beta AlphaLISA Primary Screen; THP-1 LPS/ATP IL-1B secretion, AlphaLISA, 16 h; active compounds read low; activity change, % at 57.5 µM; 4.7% of 360,000 active; in the data active = activity change below about -50%; inconclusive = mostly about -30% to -49%
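THP-1 cells pretreated 1 hr with compounds (up to 57.5 uM final), then stimulated with LPS (250 ng/mL final) plus ATP (1.25 mM final); secreted IL-1B measured by AlphaLISA after 16 hr, decreased signal indicating inhibition.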
ELG1 DNA repair – qHTS screen for small molecules that inhibit ELG1-dependent DNA repair in human embryonic kidney (HEK293T) cells expressing luciferase-tagged ELG1; HEK293T ELG1-luciferase reporter, luminescence, 16 h; DNA damage induced by 5-fluorouridine; Potency, µM (doses to about 46.1 µM), inactives show at the highest dose activity change, negative = inhibition, usual class: inhibitors; 2.3% of 330,000 active; also: potency is read from the fitted curve at half-maximal effect; nearly all actives have a fitted effect of over 55% in size
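Quantitative HTS, concentration-response format. 2,000 cells/well co-treated with 5-fluorouridine and compound, 16 hr in 5% CO2 at 37 °C; ONE-Glo luminescence read after 30 min.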
Active calls of the source: *; i = inactive; ? = inconclusive; . = no result given; [ ] = dose if it differs, or a comment. Unless noted, calls follow the shape of the dose curve; as a rule, active = well fitted curve in the direction sought with a large enough effect; inconclusive = small, poorly fitted or top-dose-only effect, or another doubt; inactive = no such curve, though single readings can be large; an effect the other way counts as inactive or inconclusive. Unless noted, % is scaled to controls: 0 for no effect and ±100 for the full control effect.

SMILES	TDP1 cell CPT	HT1080-NT tox	DT40 TDP1 no CPT	HT1080 IDH1KD tx	IL-1B inflam inh	ELG1 DNA repair
Cc1nn(C(=O)c2cccc([N+](=O)[O-])c2C)c(C)c1S(=O)(=O)N1CCOCC1	-20%	.	-15%	.	.	.
Cc1ccc(C)c(N2CCN(C(=O)c3csc(C)c3C)CC2)c1	?	-18%	?	-3%	-10	-14%
CC1c2ccsc2CCN1S(=O)(=O)c1ccccc1 (stereo unspecified)	-18%	-2%	-16%	-13%	-6	?
Cc1nnc(N2CCCC(C(=O)Nc3cccc(C(F)(F)F)c3)C2)c2nn(-c3ccccc3)c(C)c12 (stereo unspecified)	?	.	21µM*	.	.	.
COc1ccccc1C1CC(c2ccccc2)=NN1S(=O)(=O)c1ccccc1 (stereo unspecified)	?	-5%	-24%	-1%	15	23µM*
COc1ccc(C=NNC(=S)NN=Cc2ccc(OC)c(OC)c2)cc1OC	7.3µM*	-20%	12µM*	-17%	-17	.
COc1cc(C(=O)Nc2c(C(=O)O)[nH]c3ccc(Br)cc23)cc(OC)c1OC	-4%	-13%	-14%	1%	20	13%
CC(C)n1c(O)c(/C=C2\C=NN=C2c2ccccc2)sc1=S	?	21µM*	?	21µM*	.	-19%
O=[N+]([O-])c1cnccc1-n1nnc2ccccc21	16µM*	?	18µM*	?	-116*	.
Cc1noc(C)c1C(=O)N(C)CC(=O)Nc1ccc(F)c(F)c1F	-3%	0%	-2%	0%	0	5%
Cc1nc(SC(C)C(=O)NCC2CCCO2)c2cc(-c3ccccc3)sc2n1 (stereo unspecified)	15µM*	-9%	15µM*	?	-63*	?
N#CC1=C(N)Oc2cc(N)ccc2C1c1cccc(Br)c1 (stereo unspecified)	2.9µM*	?	1.5µM*	?	32	-25%
CCCCCCCCN1C(=O)[C@H](CC(=O)NCCCCc2ccccc2)C[C@@]2(C(=O)OC)CC(C)(C)CC=C12	16µM*	-13%	21µM*	?	16	.
COc1ccc([C@H]2N[C@]3(CCCN(Cc4ccc(C(F)(F)F)cc4)C3=O)[C@H]3C(=O)N(C)C(=O)[C@@H]23)cc1	?	12%	?	7%	22	.
CC1CCN(C(=S)c2cn(Cc3ccc(F)cc3)c3ccccc23)CC1	?	1%	23µM*	-18%	-13	13%
COc1cc(OC)cc(-c2c(-c3cccs3)c3cc(-c4ccc5c(c4)OCCO5)ccc3n2C)c1	?	1%	15µM*	5%	-5	2%
COc1cccc(/C=C/c2nc(C#N)c(NC3CCCCC3)o2)c1	?	.	4.1µM*	.	.	.
CCOC(=O)C1=C(CN2CCN(C(=O)c3ccco3)CC2)NC(=O)NC1c1ccc(C)cc1 (stereo unspecified)	-9%	-1%	-22%	-2%	17	-1%
O=C(Nc1ncc([N+](=O)[O-])s1)c1cccc([N+](=O)[O-])c1	9.2µM*	-2%	21µM*	-2%	0	?
Cn1nnc2c(NCc3ccccc3)ncnc21	2%	.	-6%	.	.	.
Cc1onc(-c2ccccc2)c1C(=O)Nc1sc2c(c1C#N)CCC2	29µM*	13µM*	?	?	33	?
CC(C)N1C(=O)N(c2cccc(Cl)c2)C(C)(O)CC1(C)C (stereo unspecified)	-2%	3%	-13%	15%	17	-11%
COC(=O)c1ccc(CSc2nc(C)nc3sc(C)c(C)c23)o1	15µM*	4%	10µM*	?	38	18%
CC(C)CN(C(=O)CN(C)CC(=O)Nc1ccccc1C#N)c1c(N)n(CC(C)C)c(=O)[nH]c1=O	0%	1%	-2%	-10%	13	17%
CN1CCN(c2ncncc2-c2ccccc2C(F)(F)F)CC1	-17%	.	-6%	.	.	.
SMILES	TDP1 cell CPT	HT1080-NT tox	DT40 TDP1 no CPT	HT1080 IDH1KD tx	IL-1B inflam inh	ELG1 DNA repair
Cc1c(C(=O)Nc2ccccc2Cl)sc2ncnc(N(C)C3CCCCC3)c12	-11%	.	-10%	.	.	.
CCOC(=O)C1CCN(Cc2ccccc2C(F)(F)F)CC1	-21%	3%	-8%	2%	9	-11%
CC(C)C[C@H](NC(=O)[C@H](Cc1ccccc1)n1c(=O)[nH]c2ccccc2c1=O)C(=O)N1CCC[C@H]1C(=O)O	11%	1%	-1%	8%	13	5%
Cc1ccc2c(c1)CCCN2CC(=O)Nc1cccc(S(=O)(=O)N2CCCC2)c1	?	0%[9.24 µM]	?	2%	0	4%
Cc1ccc(Cc2c(-c3ccc(C)cc3)nc3cc(C)ccn23)cc1	21µM*	-13%	21µM*	-13%	-6	.
Cc1ccc2[nH]c3c(=O)n(CC(=O)N(CCN(C)C)Cc4ccccc4)ncc3c2c1	?	.	23µM*	.	.	.
CC(C)CC(=O)Nc1nnc(SCC(=O)NCC2CCCO2)s1 (stereo unspecified)	4%	-2%	-17%	3%	i	-13%
Cc1onc(-c2c(Cl)cccc2Cl)c1C(=O)OCC(=O)c1ccccc1	?	-9%	?	-12%	0	1%
O=C(Nc1ccccc1)Nc1nc(-c2ccc(Cl)cc2)cs1	?	19%	?	?	-16	5%
COc1ccc(CC(=O)Nc2sc3c(c2C(N)=O)CCCC3)cc1	14%	-19%	?	-21%	-2	?
COc1ccccc1N1CCN(CCCNC(=O)c2nnc(Cc3c(F)cccc3Cl)o2)CC1	-26%	.	?	.	.	.
COC(=O)[C@@]1(Cc2ccc(F)cc2)[C@H]2c3cc(C(=O)N(C)C)n(Cc4ccsc4Br)c3C[C@H]2CN1C(=O)c1ccccc1	?	?	?	?	-28	.

Screening results deposited in PubChem by National Center for Advancing Translational Sciences (NCATS).
